In the library only some 4.5% were active in any assay of this set; here they are far more common.
aSyn UTR inh = MLPCN primary screen, SNCA 5' untranslated region; alpha-synuclein 5'UTR reporter, inhibitor activity; inhibition, % (tested at 7.5 µM); 300,000 compounds, 0.82% hits; in the data active = inhibition above about 60%; inconclusive = no clear call, values can overlap the other calls;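 note: H4 neuroglioblastoma cells stably carrying SNCA 5'UTR luciferase fusion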
Jurkat NFkB inh = lowers PMA/ionomycin-induced NF-kB signal in Jurkat cells; PMA/ionomycin-induced NF-kB luciferase reporter, luminescence; inhibition, % at 4 µM; 330,000 compounds, 0.53% hits; in the data active = inhibition above about 50%
697 NFkB inh = inhibitors of the PMA/ionomycin-induced NF-kB reporter in 697 B cells | 697 B-cell NF-kB luciferase reporter, 16 h | inhibition, % at 4 µM | 330,000 compounds, 0.33% hits | AID 435022; in the data active = inhibition above about 35%
CSC inhib = cancer stem cell inhibition | 300,000 compounds, 1.1% hits | cancer stem cell-like cells viability, luminescence | inhibition, % at 7.5 µM; in the data active = inhibition above about 75%; inconclusive = no clear call, values can overlap the other calls; tested in HMLE shEcad cells
Mdm2 MdmX PPI = disrupts the human Mdm2-MdmX interaction; O15151+Q00987; AID 485346; 330,000 compounds, 3% hits; SaOS-2 split-luciferase Mdm2/MdmX complementation, luminescence; inhibition, % at 8 µM;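 active = inhibition of at least 50% at 8 µM in the primary screen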
Target sequence (O15151 whole entry, looked up): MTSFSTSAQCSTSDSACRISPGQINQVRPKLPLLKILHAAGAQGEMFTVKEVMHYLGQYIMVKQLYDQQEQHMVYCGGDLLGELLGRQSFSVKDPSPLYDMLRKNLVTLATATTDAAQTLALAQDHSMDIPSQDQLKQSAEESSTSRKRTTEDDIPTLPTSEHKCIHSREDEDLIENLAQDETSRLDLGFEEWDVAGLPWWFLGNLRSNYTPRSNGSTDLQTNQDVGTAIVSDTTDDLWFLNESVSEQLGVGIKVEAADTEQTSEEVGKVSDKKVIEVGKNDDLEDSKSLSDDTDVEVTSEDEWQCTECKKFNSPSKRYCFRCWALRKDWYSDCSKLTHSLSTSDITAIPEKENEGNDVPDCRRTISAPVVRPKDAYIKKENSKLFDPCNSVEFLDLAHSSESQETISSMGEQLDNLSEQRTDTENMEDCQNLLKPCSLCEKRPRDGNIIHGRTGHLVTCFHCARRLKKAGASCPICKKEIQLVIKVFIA
Target sequence (Q00987 whole entry, looked up): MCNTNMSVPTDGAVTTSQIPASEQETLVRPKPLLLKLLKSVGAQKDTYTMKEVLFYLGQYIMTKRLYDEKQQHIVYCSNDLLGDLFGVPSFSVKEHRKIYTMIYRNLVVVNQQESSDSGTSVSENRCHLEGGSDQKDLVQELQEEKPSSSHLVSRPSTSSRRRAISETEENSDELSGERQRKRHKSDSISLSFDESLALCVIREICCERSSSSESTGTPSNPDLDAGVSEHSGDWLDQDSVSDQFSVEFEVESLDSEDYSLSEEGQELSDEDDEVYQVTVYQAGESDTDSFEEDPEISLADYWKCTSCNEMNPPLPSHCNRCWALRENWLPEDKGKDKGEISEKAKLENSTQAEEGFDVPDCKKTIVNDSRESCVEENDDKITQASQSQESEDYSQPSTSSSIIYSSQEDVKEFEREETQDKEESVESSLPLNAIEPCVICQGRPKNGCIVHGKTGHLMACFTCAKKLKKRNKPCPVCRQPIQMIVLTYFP
Gli-Sufu block = Gli-Sufu pathway antagonism | Sufu-KO-LIGHT fibroblasts, Gli luciferase reporter luminescence | inhibition, % at 5 µM | 340,000 compounds, 0.74% hits | AID 588413;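 active = inhibition above about 55%, limit read from the data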
697 NFkB conf = inhibitors of the PMA/ionomycin-induced NF-kB reporter in 697 B cells, retest; shares compounds with 697 NFkB inh; 697 B-cell NF-kB luciferase, 16 h; inhibition, % at 4 µM; 2,000 compounds, 35% hits; AID 449746; in the data active = inhibition mostly above about 28%, no sharp cut-off; inactive = mostly below about 22%
Mdm2 MdmX conf = confirmation of human Mdm2/MdmX interaction inhibitors | 10,000 compounds, 55% hits | shares compounds with Mdm2 MdmX PPI | AID 489028 | Mdm2-MdmX binding, luminescent assay | inhibition, % at 8 µM; in the data active = inhibition above about 40%
Full FLuc ctr = full-length luciferase inhibition in Mdm2/MdmX counter-screen | SaOS-2 full-length luciferase counterscreen, luminescence | inhibition, % at 8 µM | 6,200 compounds, 77% hits | shares compounds with Mdm2 MdmX PPI;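 active = mean inhibition at 8 µM reaching about 37%, which flags the compound as non-specific, limit read from the data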;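 note: p53-null SaOS-2 cells with luciferase driven by a doxycycline-inducible promoter; compound on cells about two nights before reading with doxycycline added after day one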
Of the large screens only hits and unclear results are named; the others gave an inactive call (follow-up assays come after a bar, where shown).

Cc1ccc2nc(NC(=O)c3cccs3)sc2c1	none (no result: aSyn UTR inh) | 697 NFkB conf inactive
Cc1[nH]c2ccccc2c1C(=O)CN1C(=O)NC2(CC(C)CC(C)(C)C2)C1=O (stereo not drawn)	aSyn UTR inh inconclusive, 697 NFkB inh 38 | 697 NFkB conf 49
Fc1cccc(/C=N/Nc2ccc3ccccc3n2)c1	none | 697 NFkB conf inactive
CCn1c(C)nc2cc(C(=O)NNC(=S)Nc3ccc(OC)cc3)ccc21	none
COc1ccccc1-c1nc(C#N)c(N2CCN(c3ccccc3)CC2)o1	697 NFkB inh 37 | 697 NFkB conf inactive
Nc1nc(N)nc(-c2ccc(Oc3ccccc3)cc2)n1	none
COc1cc(Br)c(C(=O)c2nccc3cc(OC)c(OC)cc23)cc1OC	697 NFkB inh 39 | 697 NFkB conf 30
CCCNC(=O)CSCc1nc(-c2ccc(SC)cc2)oc1C	697 NFkB inh 48 | 697 NFkB conf 42
CC(NC(=O)C12CC3CC(C)(CC(C)(C3)C1)C2)c1ccncc1 (stereo not drawn)	none
CCOc1ccc(C(C)=O)cc1Cn1nc(C(=O)O)c2ccccc2c1=O	697 NFkB inh 35.1 | 697 NFkB conf inactive
CC(=O)Nc1cccc(NC(=O)c2cc(-c3cccnc3)nc3ccc(Br)cc23)c1	697 NFkB inh 40.7, Mdm2 MdmX PPI 68.1 | 697 NFkB conf inactive | Mdm2 MdmX conf 73.1 | Full FLuc ctr 89.7
O=C(CCCN1C(=O)/C(=C/c2ccco2)SC1=S)Nc1ccccc1C(=O)O	none
N/C(=N\OC(=O)c1cccc(C(F)(F)F)c1)c1cnccn1	none
COCCNc1nc2c(-c3cccc(C(F)(F)F)c3)nnn2c2ccccc12	none
Cc1ccc(-c2nnn3c2nc(NCCc2ccc(S(N)(=O)=O)cc2)c2ccccc23)cc1	none
Cc1ccc(NC(=O)CSc2nc(-c3ccco3)nc3cc(=O)[nH]n23)c(Cl)c1	none
Cc1cc(C(=O)OCC(=O)NCCCN2CCCC2=O)c2ccccc2n1	none
c1cnc(N2CCN(c3nc4ccccc4n4cnnc34)CC2)nc1	none (no result: CSC inhib)
Fc1ccc(N/N=C/C=C/c2ccccc2)c(F)c1	none
CCOc1ccc(-c2nnc(-c3snc(-c4ccc(F)cc4)c3N=CN(C)C)o2)cc1	none
COc1ccccc1/C=C1/SC(=S)N(CCC(=O)Nc2cccnc2)C1=O	697 NFkB inh 35.4 | 697 NFkB conf 27.9
Cc1ccc(O)c(-c2cc(C(F)(F)F)[nH]n2)c1	697 NFkB inh 40.0 | 697 NFkB conf inactive
OCCC1CN(Cc2cc3c(cc2Cl)OCO3)CCN1C1CCCCC1 (stereo not drawn)	none
CCc1ccc(/C=C2\SC(=S)N(CCC(=O)NC3=NCCS3)C2=O)cc1	aSyn UTR inh 89.5, 697 NFkB inh 71.1 (no result: Gli-Sufu block) | 697 NFkB conf 38.1
NC(=O)c1ccc(C(F)(F)F)cn1	none
COc1ccc(-c2csc(NC(=O)Cc3ccccc3)n2)cc1OC	none
COc1ccccc1CNC(=O)c1ccc2ccccc2n1	none
COc1ccc(-n2c(SCC(=O)Nc3ncc(Cl)cc3Cl)nc3ccccc32)cc1	Mdm2 MdmX PPI 90.7 (no result: Gli-Sufu block) | 697 NFkB conf inactive | Mdm2 MdmX conf 74.2 | Full FLuc ctr inactive
O=[N+]([O-])c1cccc(N(CC2CO2)S(=O)(=O)c2ccccc2)c1 (stereo not drawn)	none (no result: CSC inhib)
O=C(Nc1nc2c(s1)CCCC2)c1cccs1	none (no result: aSyn UTR inh) | 697 NFkB conf inactive
O=C(c1ccc(=O)[nH]c1)N1CCN(S(=O)(=O)c2ccccc2)CC1	none (no result: CSC inhib)
Cn1nc(-c2ccc(Cl)cc2)c2cc(C(=O)N3CCCC3)sc21	697 NFkB inh 56 | 697 NFkB conf 43
CC(=O)NC(c1cccs1)c1cc(Cl)c2ccccc2c1O (stereo not drawn)	none (no result: aSyn UTR inh)
N#Cc1c(/N=C/c2cccs2)sc2c1CCCCC2	none | 697 NFkB conf inactive
O=C(Nc1nc(-c2ccccn2)cs1)C1CC1	none
CCOc1cc(/C=C(/C#N)c2nc3ccccc3[nH]2)ccc1Oc1ccc([N+](=O)[O-])cn1	697 NFkB inh 40 | 697 NFkB conf inactive
CCOC(=O)CCCCCC(=O)Nc1ccc2c(c1)C(=O)N([C@H](C)CO)C[C@@H](C)[C@H](CN(C)S(=O)(=O)c1cn(C)cn1)O2	none (no result: aSyn UTR inh)
Cn1c(=O)cc(Nc2ccccc2)c2c(=O)n(-c3ccccc3)c(=O)n(-c3ccccc3)c21	697 NFkB inh 43 | 697 NFkB conf 32
COc1cc2[nH]c3c(=O)n(N)c(=O)[nH]c3c2cc1OC	none
CCCC(=Nc1ccccc1OC)C1=C(O)CC(c2ccccc2)CC1=O (stereo not drawn)	none
Cc1cccc2c(C(=O)N3CCCCC3)cc(-c3ccccc3)nc12	none
Cc1cc(=O)n(Cc2ccccc2)c(O)c1C#N	none
O=C(CNCc1ccc(F)cc1)Nc1cc(S(=O)(=O)N2CCOCC2)ccc1Cl	none (no result: aSyn UTR inh)
Cc1ccc(C(=O)N2CCCC(c3ccc(Cl)cc3)=N2)cc1	697 NFkB inh 42 | 697 NFkB conf 39
CCCCCCCCNC(=O)c1ccc(C)cc1	697 NFkB inh 79.7 (no result: Gli-Sufu block) | 697 NFkB conf inactive
COC(=O)[C@]1(CC(C)C)N[C@H](c2ccc(SC3CCCCC3)c(OC)c2)[C@@H]2C(=O)N(C)C(=O)[C@@H]21	none
NC(=O)c1ccc(-c2c(-c3ccccc3)sc3ccccc23)cc1	none (no result: aSyn UTR inh)
O=C(Nc1nc2ccc(F)cc2s1)C1=COCCO1	none | 697 NFkB conf inactive
O=C(NCc1ccccc1)C1CCN(S(=O)(=O)N2CCOCC2)CC1	697 NFkB inh 41 | 697 NFkB conf inactive
O=C(O)c1ccccc1N=Cc1c(O)n(-c2nccs2)c(=O)c2ccccc12	697 NFkB inh 41.7 | 697 NFkB conf inactive
Cc1ccc(C(=O)Oc2oc(-c3ccccc3)nc2C=Nc2ccc(N(C)C)cc2)cc1	697 NFkB inh 35 | 697 NFkB conf inactive
COCC1CCN(C(=O)c2ccc(OC3CCN(Cc4ccccn4)CC3)cc2)C1 (stereo not drawn)	none
COc1ccccc1C(CC(=O)Nc1ccc(C)c(C)c1)c1ccc(OC(C)C)cc1 (stereo not drawn)	none (no result: CSC inhib)
COc1cccc(OC)c1C(=O)Nc1cc(Cl)ccc1N1CCOCC1	697 NFkB inh 39 | 697 NFkB conf inactive
CC1CCCC(C)N1CCCNC(=O)c1ccc2c(c1)NC(=O)c1ccccc1S2 (stereo not drawn)	none
CCOC(=O)C1=C(COC(=O)/C=C/c2cccc(OC)c2)NC(=O)NC1C (stereo not drawn)	none
O=C(CSc1nc2ccccc2n1-c1ccccc1)Nc1ncc(Cl)cc1Cl	Mdm2 MdmX PPI 87.6 | 697 NFkB conf inactive | Mdm2 MdmX conf 81.0 | Full FLuc ctr inactive
CCOCCc1c(O)nc(SCC(=O)N2CCOCC2)[nH]c1=O	none
COc1cccc(/C=N/NC(=O)c2ccc(N3CCCC3=O)cc2)c1	none | 697 NFkB conf inactive
